Results reported in paper PMC5540273 (PLoS ONE, 2017).

Columns and labels:
Conditions in all cases: concentration: 1 μM, replicates: in singlicate; n = 1
CAMK4 = test system: CAMK4
CAMKK1 = test system: CAMKK1
CAMKK2 = test system: CAMKK2
CASK = test system: CASK
CDC2L1 = test system: T1, CDC2L1
T1 construct: gene CDK11B

CDC2L2 = test system: CDC2L2
CDC2L5 = test system: T2, CDC2L5
T2 construct: gene CDK13

CDK11 = test system: T3, CDK11
T3 construct: gene CDK19

CDK2 = test system: CDK2
CDK3 = test system: CDK3
CDK4-cyclinD1 = test system: CDK4-cyclinD1
CDK4-cyclinD3 = test system: CDK4-cyclinD3
CDK4 = test system: CDK4
CDK5 = test system: CDK5
CDK7 = test system: CDK7
CDK8 = test system: CDK8
CDK9 = test system: CDK9
CDKL1 = test system: CDKL1
CDKL2 = test system: CDKL2
CDKL3 = test system: CDKL3
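Further: KINOMEscan kinase panel screen.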

SMILES	%Inh (CAMK4) [%]	%Inh (CAMKK1) [%]	%Inh (CAMKK2) [%]	%Inh (CASK) [%]	%Inh (CDC2L1) [%]	%Inh (CDC2L2) [%]	%Inh (CDC2L5) [%]	%Inh (CDK11) [%]	%Inh (CDK2) [%]	%Inh (CDK3) [%]	%Inh (CDK4-cyclinD1) [%]	%Inh (CDK4-cyclinD3) [%]	%Inh (CDK4) [%]	%Inh (CDK5) [%]	%Inh (CDK7) [%]	%Inh (CDK8) [%]	%Inh (CDK9) [%]	%Inh (CDKL1) [%]	%Inh (CDKL2) [%]	%Inh (CDKL3) [%]
COc1cccc(NC(=O)Nc2ccc(C)c(-c3ccc(C(=O)Nc4ccncc4)cc3)c2)c1 [GSK1398474]	10	0	19	0	0	15	0	0	24	0	0	0	37	0	0	0	0	51	18	0
CSc1ccc(-c2nc3n(c2-c2ccncc2)CCC3)cc1 [SKF-105561]	30	0	0	3	15	24	30	0	0	0	0	0	27	0	0	0	0	7	0	0
Cc1nccc(-c2c(-c3ccc(F)cc3)ncn2CCCN2CCOCC2)n1.Cl [SB-282975]	6	9	0	21	100	23	5	11	37	26	14	33	18	3	27	39	100	34	20	12
COc1ccc(CSc2nnc(-c3ccc4ncsc4c3)o2)cc1C(F)(F)F	0	0	0	10	0	0	35	37	1	0	0	0	0	2	0	15	0	0	0	0
O=C1NC(=O)C(c2ccc(Cl)cc2)=C1Nc1cccc(Cl)c1 [SB-317651]	29	7	5	27	0	4	0	6	0	8	12	0	100	0	16	2	0	11	20	2
NS(=O)(=O)c1cccc(N/C=C2\C(=O)Nc3ccc(S(=O)(=O)Cc4c(Cl)cccc4Cl)cc32)c1 [GSK398099]	0	72	60	27	0	9	0	0	0	24	0	18	0	0	0	0	0	100	37	0
CC(C)c1cc(-c2ccc3c(N)n[nH]c3c2)nc(N)n1 [GSK2250882]	0	0	18	21	0	5	0	0	0	5	0	0	0	0	0	20	0	23	20	0
CS(=O)(=O)CCNCc1nc(-c2ccc3ncnc(Nc4ccc5c(cnn5Cc5ccccc5)c4)c3c2)cs1.Cl.Cl [GW569716]	0	4	1	0	0	0	0	0	0	1	41	0	39	18	0	41	0	0	11	100
